Source: PubChem BioAssay (National Center for Advancing Translational Sciences (NCATS))
Giardia FBPA inh: inhibitors of Giardia lamblia fructose-1,6-bisphosphate aldolase. A8B2U2. purified Giardia FBPA. Potency, µM (top dose mostly 59.6 µM), for the others: at the top dose activity, negative = inhibition, usual class: inhibitors. 290,000 tested, 0.71% active. AID 2451; further: potency means the concentration at half of the fitted maximal effect; nearly all actives have a fitted effect of over 55% in size
Target sequence (A8B2U2 whole entry, looked up): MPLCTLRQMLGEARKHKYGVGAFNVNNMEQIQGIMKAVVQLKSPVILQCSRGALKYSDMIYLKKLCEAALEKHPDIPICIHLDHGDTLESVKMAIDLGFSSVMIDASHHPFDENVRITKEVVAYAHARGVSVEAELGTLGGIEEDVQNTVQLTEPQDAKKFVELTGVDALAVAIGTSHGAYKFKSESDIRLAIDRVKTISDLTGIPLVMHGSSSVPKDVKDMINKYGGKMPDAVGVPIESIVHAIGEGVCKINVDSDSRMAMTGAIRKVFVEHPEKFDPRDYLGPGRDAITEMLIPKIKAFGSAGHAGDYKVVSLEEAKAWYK
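40 nM FBPA preincubated 10 min at RT with compound (up to 57.5 uM final), then substrate plus GAPDH/TPI/NAD/arsenate coupling and diaphorase/resazurin added. Fluorescence read after 20 min at RT, 525/598 nm.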
FMDV antiviral: blocks foot and mouth disease virus. 410,000 tested, 1.2% active. Potency, µM (titrated, usually from 57.9 µM), for the others: at the highest dose activity change, negative = inhibition, usual class: inhibitors. FMDV antiviral cell-based qHTS. AID 1159524; calls by dose curve; tested in HEK293T cells; further: read-out not given here; potency means the concentration at half of the fitted maximal effect; nearly all actives have a fitted effect of over 45% in size
HCMV antiviral: blocks human cytomegalovirus replication. AID 1259415. 410,000 tested, 4.5% active. HFF cells, HCMV-luciferase reporter, 72 h; hits give low values. activity change, negative = inhibition, % at 57.5 µM; in the data active means activity change below about -60%; inconclusive means no clear call, values can overlap the other calls; inactive means above about -39%
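HFF cells seeded 16 h at 37C, treated with compounds, infected with luciferase-reporter HCMV at MOI 1 PFU/cell; luciferase read at 72 h post infection, normalized to buffer-only and Salinomycin controls.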
HCV inhibitor: blocks hepatitis C virus; Huh7.5.1 HCVcc-Cre infection, luciferase reporter, 44 h; Potency, µM (top dose mostly 41.8 µM), for inactives: at the top dose activity change, negative = inhibition, usual class: inhibitors; 340,000 tested, 3.4% active; further: potency means the concentration at half of the fitted maximal effect
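HCVcc-Cre virus at an moi near 0.5 was added right after compound to cells cultured 4 h from seeding (1,000 cells/well). Luciferase activity was determined 44 h later, 15 min after substrate addition at RT.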
VACV Venus inh: inhibitors of vaccinia virus (Venus reporter) | Vaccinia virus Venus reporter expression, fluorescence | Potency, µM (titrated, usually from 36.5 µM), without a hit: at the highest dose activity change, negative = inhibition, usual class: inhibitors | 330,000 tested, 0.46% active | AID 720580; calls by dose curve; tested in A549 cells; further: potency means the concentration at half of the fitted maximal effect; nearly all actives have a fitted effect of over 30% in size
VACV mCherry inh: inhibitors of vaccinia virus infection (mCherry reporter signal); Potency, µM (highest dose often 36.5 µM), inactives show at the highest dose activity change, negative = inhibition, actives largely listed as inhibitors; 310,000 tested, 0.63% active; Vaccinia virus mCherry reporter infection, fluorescence; calls by dose curve; tested in A549 cells; further: potency means the concentration at half of the fitted maximal effect; nearly all actives have a fitted effect of over 35% in size
* marks the source's active call; other numbers are inactive results; i = inactive; ? = inconclusive; nt = no result given; ! = a repeat was not active; [ ] = another dose, or the depositor's remark. The list is not random: actives were taken first. Their share in the collection is about 7.5%. Unless noted, the call rests on the fitted dose curve; in most records, active means well fitted curve in the direction sought with a large enough effect; inconclusive means small, poorly fitted or top-dose-only effect, or another doubt; inactive means no such curve, though single readings can be large; an effect the other way counts as inactive or inconclusive. On the % scale 0 is the no-effect control and ±100 the full control effect.

SMILES	Giardia FBPA inh	FMDV antiviral	HCMV antiviral	HCV inhibitor	VACV Venus inh	VACV mCherry inh
COc1cc(NC(=O)CCc2c(C)nc3cc(-c4ccccc4)nn3c2C)cc(OC)c1OC	nt	-22%	-104*	nt	-8%	-14%
N#Cc1c(-c2ccccc2)c(C#N)c2nc3ccccc3n2c1N	1%	?	-3	?	-16%	i
Cc1ccc2c(c1)N(C)/C(=C/c1cccc[n+]1CCO)S2	9%	?	-97*	?	nt	nt
Cc1cc(NC(=O)c2coc(=O)c(Br)c2)ccc1C(C)C	-13%	1µM*	51	8%	-2%	-7%
CSC[C@@H]1NC(=S)N(c2ccc(C)cc2)C1=O	4%	11µM*	0	32%	nt	nt
Cn1cnc([N+](=O)[O-])c1S(=O)(=O)c1ccc(Cl)cc1	0%	14µM*	333	?	0%	i
Cc1ccc(C)c(N2CCN(S(=O)(=O)c3ccc4c(c3)CCCN4C(=O)C3CCC3)CC2)c1	nt	?	-9	nt	-15%	-17%
COc1ccc(-c2onc(C)c2C)cc1S(=O)(=O)N1CCC(C)CC1	nt	-22%	-79*	nt	?	i
COc1ccc([C@@H]2[C@@H](C(=O)N3CCOCC3)CC(=O)N2C(=O)Nc2ccc(C)c(Cl)c2)cc1	nt	nt	11	nt	nt	nt
O=C(CN1CCN(C(=O)CCC(=O)N2CCC(c3ccccc3)=N2)CC1)Nc1ccc(F)cc1	nt	-29%	15	13%	?	-2%
COc1cccc(-c2nc3cc(SC)ccc3cc2CN(C(=O)c2sccc2C)C2CC2)c1	nt	-3%	nt	nt	-14%	i
C=C1CCC[C@]2(C)C[C@H]3OC(=O)C(CNCC(OC)OC)[C@H]3CC12 (stereo not given in full)	-9%	-12%	-30	4%	?	4.5µM*
COc1ccc(OC(=O)c2ccc(Cl)cc2)c(C(C)=O)c1	-9%	-11%	-6	4%	-17%	-14%
C/C(=N\NC(=O)c1cccc(S(=O)(=O)N2CCOCC2)c1)c1cc2ccccc2o1	-8%	-5%	-19	-26%	nt	nt
COc1cc(C2c3c(-c4ccccc4O)n[nH]c3C(=O)N2CCO)ccc1OCC(C)C (stereo not given)	nt	-26%	20	nt	-4%	-9%
COc1ccc(NC(=O)C2=CC(c3ccc4c(c3)OCO4)=NS(=O)(=O)N2C)cc1OC	nt	-21%	-13	nt	-10%	1%
CC(=O)c1c(C)[nH]c(C(=O)OCC(=O)NCc2ccccc2)c1C	nt	-17%	-4	nt	-23%	-14%
CCN1CCN(C(=O)C2=CC(c3ccc(OC)cc3)=NS(=O)(=O)N2C)CC1	-18%	-21%	-64*	11%	-4%	i
CCN(CC)S(=O)(=O)c1ccc(NN=C(C#N)C#N)cc1	25%	10µM*	?	?	-23%	-19%
COc1ccc(OC)c(CCNC(=O)c2cc3c(=O)n(C)c4ccccc4c3n2C)c1	nt	?	-105*	nt	-17%	-11%
O=C(N/N=C/c1c(O)n(CCc2ccc(F)cc2)c(=O)[nH]c1=O)c1ccccc1	-1%	5%	19	4%	nt	nt
Cc1ccc(O)c(N=Cc2sc3ccccc3c2Cl)c1	-21%	37%	-9	-6%	-25%	?
CCOC(=O)/C=C1\CN(Cc2ccc(OC)cc2)S(=O)(=O)c2ccc(C(F)(F)F)cc21	nt	nt	nt	nt	-9%	i
Cc1c(C(=O)N2CCCC2)sc2ncnc(NCCCN3CCOCC3)c12	nt	-5%	nt	nt	0%	i
O=C(NC1CCCC1)c1cccc(S(=O)(=O)N2CCOCC2)c1	nt	0%	-103*	-1%	nt	nt
SMILES	Giardia FBPA inh	FMDV antiviral	HCMV antiviral	HCV inhibitor	VACV Venus inh	VACV mCherry inh
CCOc1ccc(CCNC(=O)CCN2N=C(c3ccc(OC)cc3)CCC2=O)cc1OCC	nt	-25%	?	nt	-14%	-13%
CC(=O)C1=NN(c2ccccc2)C(c2cccs2)N1c1ccc(N(C)C)cc1 (stereo not given)	-25%	16µM*	-80*	?	nt	nt
COc1ccc(OC)c(NC(=S)NN2CCOCC2)c1	-12%	23%	-102*	20%	-7%	i
COc1ccc(-c2cn3cccnc3n2)cc1NC(=O)c1ccc(Br)o1	-16%	-5%	-21	11µM*	nt	nt
Cc1cc(C)n2nc(CC(=O)NNC(=O)c3ccccc3Cl)nc2n1	14%	-10%	-27	16%	nt	nt
CC1(c2ccccc2)CC(C)(C)N2C(=O)C3(C(C#N)=C(N)Oc4cc(O)ccc43)c3cccc1c32 (stereo not given)	0%	?	31	nt	?	?
COc1ccc(C=C(C(C)=O)C(=O)c2ccccc2)cc1	nt	?	-21	nt	-6%	i
OC(CNCc1ccccc1)c1ccccc1 (stereo not given)	3%	-3%	2	-19%	-11%	i
O=[N+]([O-])c1cc(Cl)cc(/C=N\Nc2ccccn2)c1O	-2%	-29%	-103*	?	?	2.2µM*
COc1ccc(/C=N\NC(=O)c2ccc(F)cc2)cc1COc1cc(F)ccc1[N+](=O)[O-]	9%	25µM*	19	10µM*	-14%	-17%
CCC(c1nnnn1Cc1ccccc1)N1CCC(n2c(=O)[nH]c3ccccc32)CC1 (stereo not given)	nt	?	-61*	nt	-19%	-5%
C[C@@H]1O[C@@H](O[C@H]2CC[C@@H](O[C@H]3[C@H](O)C[C@H](c4ccc5c(c4O)C(=O)C4=C(C5=O)[C@@]5(O)C(=O)C[C@](C)(O[C@H]6CC[C@H](O[C@H]7C=CC(=O)[C@H](C)O7)[C@H](C)O6)C[C@@]5(O)C=C4)O[C@@H]3C)O[C@H]2C)C=CC1=O	7.1µM*	nt	nt	nt	nt	nt
C=CC[n+]1c(-c2ccc(OC)c(OC)c2)csc1NNC(=O)Nc1ccccc1	-6%	nt	?	4µM*	?	?
CCOC(=O)[C@]12Cc3ccccc3[C@H]1N(C)C(=O)c1cc(OC)ccc12	nt	?	-97*	nt	-15%	-5%
CCn1c(C)nc2cc(C(=O)NNC(=S)NC(=O)c3ccccc3)ccc21	7%	1%	4	?	nt	nt
CN(Cc1ccccc1)c1nc(N)nc(Cl)c1C=O	-19%	?	-29	4µM*	-6%	i
CCN(CC)CCNC(=O)CCc1c(C)nc2c(c(C)nn2-c2ccc(C)cc2)c1C	7%	-16%	-93*	3.5µM*	nt	nt
O=C(Cc1cccc(NC(=O)C2CCCN(C(=O)C3CC3)C2)c1)Nc1ccc(C(=O)N2CCOCC2)cc1 (stereo not given)	nt	-3%	37	-7%[8.37 µM]	1%	-15%
O=S(=O)(Nc1cccc(-c2ccc(N3CCCCCC3)nn2)c1)c1ccccc1F	9%	60%	58	-7%	-13%	-14%
CCCNC(=O)OC[C@@H]1O[C@H](CCON=C(C)C)C=C[C@@H]1Oc1ccc(OC)cc1	0%[12.9 µM]	nt	nt	nt	nt	nt
